The panel holds about 83,000 compounds, 20% with a hit somewhere; the sample as a whole holds those more often.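 A percent growth of 40 corresponds to 60% growth inhibition; 0 means no net growth; -100 means all cells died. Active threshold: below 10.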 Unmarked numbers belong to inactive results. Activity calls are given as the source filed them.

The subject of the assay is SF-295 CNS. Put plainly: NCI-60 one-dose screen, 48 h (100 = growth as untreated, 0 = no growth, -100 = all killed). As to conditions: 10 µM unless noted.
For `O=C(Nc1cccc2ccccc12)c1cc2ccccc2cc1O`, the growth is 6.2% (active).

As to `COc1cc2c(O)n(CCCN3CCOCC3)c3c4cnc5cccc(c(=O)c3c2cc1OC)c54`, the growth is 17.1%.

On to `C#CCNC(=O)CC[C@@H](C)[C@H]1CC[C@H]2[C@@H]3CC[C@@H]4CC(=O)CC[C@]4(C)[C@H]3CC[C@]12C`, for which the growth is -51.3% [100 µM] (active).

Regarding `COc1ccc(NC(=O)Nc2ccc(-c3cccnc3)cc2N2CCC(CO)CC2)cc1`, the growth is 32%.

`CC1(C(=O)O)CCC(N)(C(=O)O)C1(C)C` (configuration not stated): the growth was 97.3%.

For the molecule `COc1ncc(-c2ccc3nccc(C#CCCCCC(=O)NO)c3c2)cc1NS(=O)(=O)c1ccc(F)cc1F`, the growth was -9.35% (active).

Regarding `O=C(O)CC1CCCCC1c1ccccc1` (configuration not stated), the growth is 100%.

Turning to `CC(C)=CC/C=C(/C)[C@H]1CC[C@]2(C)[C@@H]1CC[C@@H]1[C@@]3(C)CCC(=O)NC(C)(C)[C@@H]3CC[C@]12C`, the growth is -22.5% [100 µM] (active).

On to `Cc1nc(Cl)c2c(n1)N(C)c1ccc(Cl)cc1C(C)C2` (configuration not stated), for which the growth was 91.2%.

Consider `Cc1ccc(N)c(O)c1`, for which the growth was 121%.

Consider `Nc1ccc(Cl)c([N+](=O)[O-])c1`, for which the growth was 96.7%.

On to `O=[N+]([O-])c1cccc(N=NNc2cccc([N+](=O)[O-])c2)c1`, for which the growth was 95.6%.

In the case of `C=C(C)[C@@H]1CC[C@]2(C)[C@H](CC[C@@H]3[C@@H]([C@@](C)(O)CCC=C(C)C)CC[C@]32C)[C@@]1(C)CCC(=O)N1CCN(C)CC1`, the growth was -88.7% [100 µM] (active).

Regarding `Cn1cc(-c2noc(C(=O)c3cn(C)c4ncc(Br)cc34)n2)c2ccccc21`, the growth was 101%.

For `COc1cc(NCc2ccccc2O)c2ncccc2c1`, the growth was 129%.

For the molecule `Cc1ccc(C2=C/C(=C/c3ccc(Br)cc3)C(=O)N2CCc2ccc(S(N)(=O)=O)cc2)cc1`, the growth is 101%.

For `Nc1nc(Nc2ccccc2)c2ncn(Cc3ccc4c(c3)OCO4)c2n1`, the growth is 43.6%.

In the case of `O=C(CCCSc1nc(-c2ccccc2)cc(-c2ccccc2)n1)NO`, the growth is 4.39% (active).

For `FC(F)(F)c1ccc2c(c1)Sc1ccccc1N2`, the growth was 97.2%.

In the case of `O=C1NC(=O)C(Cc2ccccc2)(Cc2ccccc2)N1`, the growth is 94.2%.

As to `C=C(C)[C@@H]1CC[C@]2(C(=O)N3CCN(C)CC3)CC[C@]3(C)[C@H](CC[C@@H]4[C@@]5(C)C/C(=C/c6ccncc6)[C@H](O)C(C)(C)[C@@H]5CC[C@]43C)[C@@H]12`, the growth was -53.6% [100 µM] (active).

As for `C[C@@H](NC(=O)[C@@H](CC(=O)N1CCC(N2CCCCC2)CC1)N1C(=O)[C@@H](N2C(=O)OC[C@@H]2c2ccccc2)[C@H]1/C=C/c1cccc(Cl)c1)c1ccccc1`, the growth was 82%.

Regarding `N#C/C(=C(/O)CCCO)c1nc2ccccc2c(=O)[nH]1`, the growth is 150%.

In the case of `Cn1cc(-c2nnc(-c3cn(C)c4ncc(Br)cc34)s2)c2cc(Br)ccc21`, the growth was 103%.

For `CC1(C)CC[C@]2(C(=O)OC(=O)[C@]34CCC(C)(C)C[C@@H]3C3=CC[C@@H]5[C@@]6(C)CCC(=O)C(C)(C)[C@@H]6CC[C@@]5(C)[C@]3(C)CC4)CC[C@]3(C)C(=CC[C@@H]4[C@@]5(C)CCC(=O)C(C)(C)[C@@H]5CC[C@]43C)[C@H]2C1`, the growth was 76.5% [100 µM].

For the molecule `Cn1cc(-c2noc(-c3cn(C)c4ncc(Br)cc34)n2)c2cc(Cl)ccc21`, the growth was 63%.

On to `CCc1cccc(Cl)c1`, for which the growth is 110%.

Consider `c1cc2ccc3cc2cc1CNCCN1CCNCc2ccc4ccc(cc4c2)CNCCN(CCNC3)CCNCc2ccc3ccc(cc3c2)CNCC1`, for which the growth is 66.8%.

As for `COc1ccc(-c2cc(-c3ccccc3)nc(NCCNc3ccnc4cc(Cl)ccc34)n2)cc1`, the growth was -75.4% (active).

With `O=C(N/N=C\c1cc(Cl)ccc1O)N/N=C/c1cc(Cl)ccc1O`, the growth was 25.5%.

As to `O=C1Nc2ccccc2/C1=C/C(=O)c1ccc(N2CCCCC2)cc1`, the growth was 103%.

In the case of `O=c1c2c3c(sc2n2cnnc2n1Cc1ccccc1)CCCC3`, the growth was 57.1%.

Turning to `Cn1c(=O)c(C#N)c(-c2ccco2)n2c(S(=O)(=O)Cc3ccccc3)nnc12`, the growth is 112%.

Regarding `CCCCCn1sc(=O)n(Cc2ccc(CNC(=O)OCc3ccc4cccc(O)c4n3)cc2)c1=O`, the growth is 31.1%.

Consider `O=C(N/N=C/c1ccc([N+](=O)[O-])cc1)c1ccc(Br)o1`, for which the growth was 83%.

For the molecule `C=C(C)[C@@H]1CC[C@]2(COCCC#N)CC[C@]3(C)[C@H](CC[C@@H]4[C@@](C)(CCCNCCC#N)[C@H](C(=C)C)CC[C@]43C)[C@@H]12`, the growth is 65.2% [100 µM].

Take `C=C(C)[C@@H]1CC[C@]2(C(=O)OC)CC[C@]3(C)[C@H](CC[C@@H]4[C@@]5(C)CC/C(=N\OCCC(=NCCC#N)NOCCC#N)C(C)(C)[C@@H]5CC[C@]43C)[C@@H]12`: the growth was 36.6% [100 µM].
